About 83,000 compounds went through this panel and 20% of them were active in at least one assay; those are over-represented in the sample as a whole.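 Values shown are percent growth following 48 h exposure of cells in 96-well plates to a single concentration of compound; below 10 was considered active.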 Calls of active or inactive are those of the source.
Experiments:
Test in all cases: NCI-60 one-dose screen, 48 h (100 = growth as untreated, 0 = no growth, -100 = all killed)
HCT-15 colon = conditions: 10 µM unless noted
HT29 colon = conditions: 10 µM unless noted
SNB-75 CNS = conditions: 10 µM unless noted
SNB-19 CNS = conditions: 10 µM unless noted
U251 CNS = conditions: 10 µM unless noted
PC-3 prostate = conditions: 10 µM unless noted
SK-MEL-5 melanoma = conditions: 10 µM unless noted
UACC-62 melanoma = conditions: 10 µM unless noted
LOX IMVI melanoma = conditions: 10 µM
SK-MEL-28 melanoma = conditions: 10 µM unless noted

Measured: growth

O=C1C=C(c2ccccc2)C(O)(c2ccccc2)C1 (stereo not given)
inactive: HCT-15 colon 132% | HT29 colon 97.8% | SNB-75 CNS 77.6% | SNB-19 CNS 135% | U251 CNS 106% | PC-3 prostate 92.8% | SK-MEL-5 melanoma 106% | UACC-62 melanoma 92.3% | LOX IMVI melanoma 93.6% | SK-MEL-28 melanoma 108%

O=C(NCCc1ccccc1)/C(=C\c1ccc(Cl)cc1Cl)NC(=O)c1ccccc1
inactive: HCT-15 colon 98.4% | HT29 colon 98.3% | SNB-75 CNS 83.4% | SNB-19 CNS 99.2% | U251 CNS 97% | PC-3 prostate 88.8% | SK-MEL-5 melanoma 96.4% | UACC-62 melanoma 98.6% | LOX IMVI melanoma 92.7% | SK-MEL-28 melanoma 105%

S=CN1CCCCC1
inactive: HCT-15 colon 99.9% | HT29 colon 108% | SNB-75 CNS 93.2% | SNB-19 CNS 109% | U251 CNS 89.1% | PC-3 prostate 99.3% | SK-MEL-5 melanoma 104% | UACC-62 melanoma 106% | LOX IMVI melanoma 99% | SK-MEL-28 melanoma 103%

COc1ccc(C(=O)C(=O)c2ccccc2)cc1
inactive: HCT-15 colon 91.9% | HT29 colon 107% | SNB-75 CNS 104% | SNB-19 CNS 100% | U251 CNS 101% | PC-3 prostate 104% | SK-MEL-5 melanoma 90.7% | UACC-62 melanoma 99.2% | LOX IMVI melanoma 100% | SK-MEL-28 melanoma 110%

Cc1onc(-c2ccccc2Cl)c1C(=O)Cl
inactive: HCT-15 colon 98.2% | HT29 colon 106% | SNB-75 CNS 78.1% | SNB-19 CNS 99.2% | U251 CNS 96.8% | PC-3 prostate 90.7% | SK-MEL-5 melanoma 106% | UACC-62 melanoma 99% | LOX IMVI melanoma 95.1% | SK-MEL-28 melanoma 92.6%

CC(C)N(CCCC#N)C(C)C
inactive: HCT-15 colon 96.7% | HT29 colon 86.6% | SNB-75 CNS 85.2% | SNB-19 CNS 90.7% | U251 CNS 92.4% | PC-3 prostate 86.7% | SK-MEL-5 melanoma 103% | UACC-62 melanoma 95.2% | LOX IMVI melanoma 97.7% | SK-MEL-28 melanoma 95.3%

CCOC(=O)c1cc(Cl)c(O)c(Cl)c1
inactive: HCT-15 colon 104% | HT29 colon 103% | SNB-75 CNS 103% | SNB-19 CNS 106% | U251 CNS 104% | PC-3 prostate 101% | SK-MEL-5 melanoma 102% | UACC-62 melanoma 105% | LOX IMVI melanoma 102% | SK-MEL-28 melanoma 106%

Oc1cccc(CNC2CCCCC2)c1
inactive: HCT-15 colon 105% | HT29 colon 100% | SNB-75 CNS 90.4% | SNB-19 CNS 95% | U251 CNS 106% | PC-3 prostate 99.8% | SK-MEL-5 melanoma 103% | UACC-62 melanoma 96.5% | LOX IMVI melanoma 113% | SK-MEL-28 melanoma 110%

Nc1ccc2c(c1)Cc1cc(N)c(N)cc1-2
inactive: HCT-15 colon 108% | HT29 colon 95.9% | SNB-75 CNS 96% | SNB-19 CNS 95.6% | U251 CNS 86% | PC-3 prostate 96.3% | SK-MEL-5 melanoma 93.4% | UACC-62 melanoma 94% | LOX IMVI melanoma 97% | SK-MEL-28 melanoma 107%

Cc1ccc[n+](CCC(N)=O)c1
inactive: HCT-15 colon 111% | HT29 colon 98.1% | SNB-75 CNS 87% | SNB-19 CNS 104% | U251 CNS 87.4% | PC-3 prostate 86.1% | SK-MEL-5 melanoma 102% | UACC-62 melanoma 101% | LOX IMVI melanoma 82% | SK-MEL-28 melanoma 99.9%

COc1cc(C(=O)N2CCN(c3ccccc3)CC2)c2ccccc2n1
active: HT29 colon -19%
inactive: HCT-15 colon 18.3% | SNB-75 CNS 20.9% | SNB-19 CNS 28.4% | U251 CNS 11.1% | PC-3 prostate 35.5% | SK-MEL-5 melanoma 16.8% | UACC-62 melanoma 32.6% | LOX IMVI melanoma 16.5% | SK-MEL-28 melanoma 54.6%

O=C(O)Cc1cccc2ccccc12
inactive: HCT-15 colon 102% | HT29 colon 105% | SNB-75 CNS 82.2% | SNB-19 CNS 116% | U251 CNS 95.1% | PC-3 prostate 106% | SK-MEL-5 melanoma 118% | UACC-62 melanoma 110% | LOX IMVI melanoma 97% | SK-MEL-28 melanoma 121%

CC(=O)c1cc(O)ccc1O
inactive: HCT-15 colon 107% | HT29 colon 104% | SNB-75 CNS 103% | SNB-19 CNS 97.9% | U251 CNS 104% | PC-3 prostate 98.3% | SK-MEL-5 melanoma 113% | UACC-62 melanoma 96.6% | LOX IMVI melanoma 98.9% | SK-MEL-28 melanoma 109%

O=C(O)C1CSC(c2ccccc2)N1 (stereo not given)
inactive: HCT-15 colon 90.5% | HT29 colon 91.7% | SNB-75 CNS 96.7% | SNB-19 CNS 96.5% | U251 CNS 105% | PC-3 prostate 92.6% | SK-MEL-5 melanoma 101% | UACC-62 melanoma 93% | LOX IMVI melanoma 102% | SK-MEL-28 melanoma 99.6%

COc1ccc(C(=O)/C(=N/Nc2ccccc2)c2ccc(OC)cc2)cc1
inactive: HCT-15 colon 76.1% | HT29 colon 80.5% | SNB-75 CNS 97.1% | SNB-19 CNS 100% | U251 CNS 92.4% | PC-3 prostate 78.2% | SK-MEL-5 melanoma 98.1% | UACC-62 melanoma 79.2% | LOX IMVI melanoma 92.1% | SK-MEL-28 melanoma 111%

CCN(Cc1ccc(Cl)c(Cl)c1)c1ccc2nc(N)nc(N)c2c1C
active: HCT-15 colon -82.1% | HT29 colon -79.1% | SNB-75 CNS -94.7% | SNB-19 CNS -97.4% | U251 CNS -92% | PC-3 prostate -62.2% | SK-MEL-5 melanoma -98.2% | UACC-62 melanoma -86.1% | LOX IMVI melanoma -87.5% | SK-MEL-28 melanoma -95.4%

Nc1ncnc2c1ncn2C1OC(CO)C2OC21 (stereo not given)
inactive: HCT-15 colon 108% | HT29 colon 101% | SNB-75 CNS 106% | SNB-19 CNS 118% | U251 CNS 95.7% | PC-3 prostate 95.8% | SK-MEL-5 melanoma 101% | UACC-62 melanoma 100% | LOX IMVI melanoma 99.2% | SK-MEL-28 melanoma 111%

OCc1cccnc1
inactive: HCT-15 colon 92.4% | HT29 colon 107% | SNB-75 CNS 102% | SNB-19 CNS 96.8% | U251 CNS 91.8% | PC-3 prostate 94.7% | SK-MEL-5 melanoma 116% | UACC-62 melanoma 103% | LOX IMVI melanoma 104% | SK-MEL-28 melanoma 111%

CCCCNC(=O)c1ccc(OCC)cc1
inactive: HCT-15 colon 105% | HT29 colon 107% | SNB-75 CNS 102% | SNB-19 CNS 105% | U251 CNS 99.1% | PC-3 prostate 90.9% | SK-MEL-5 melanoma 103% | UACC-62 melanoma 98.2% | LOX IMVI melanoma 95.2% | SK-MEL-28 melanoma 101%

COC(c1ccc2c(c1)OCO2)C(C)Br (stereo not given)
inactive: HCT-15 colon 103% | HT29 colon 88.8% | SNB-75 CNS 76.6% | SNB-19 CNS 101% | U251 CNS 96.9% | PC-3 prostate 69.3% | SK-MEL-5 melanoma 104% | UACC-62 melanoma 94.6% | LOX IMVI melanoma 92.3% | SK-MEL-28 melanoma 103%

CCCCn1cnc2c(=O)[nH]cnc21
inactive: HCT-15 colon 105% | HT29 colon 104% | SNB-75 CNS 89.6% | SNB-19 CNS 96.9% | U251 CNS 109% | PC-3 prostate 94.2% | SK-MEL-5 melanoma 119% | UACC-62 melanoma 95.7% | LOX IMVI melanoma 109% | SK-MEL-28 melanoma 107%

COC1OC(CO)C(OC)C(O)C1O (stereo not given)
inactive: HCT-15 colon 100% | HT29 colon 110% | SNB-75 CNS 103% | SNB-19 CNS 105% | U251 CNS 99.6% | PC-3 prostate 103% | SK-MEL-5 melanoma 103% | UACC-62 melanoma 96.2% | LOX IMVI melanoma 95.6% | SK-MEL-28 melanoma 95.9%

CC(C)c1ccccc1NC(=O)N1CCC(C(C)C)CC1
inactive: HCT-15 colon 110% | HT29 colon 107% | SNB-75 CNS 89.3% | SNB-19 CNS 107% | U251 CNS 98.1% | PC-3 prostate 97.9% | SK-MEL-5 melanoma 97.4% | UACC-62 melanoma 105% | LOX IMVI melanoma 103% | SK-MEL-28 melanoma 106%

CC1(C)CC(=O)C=C(N)C1
inactive: HCT-15 colon 102% | HT29 colon 96.1% | SNB-75 CNS 76.1% | SNB-19 CNS 105% | U251 CNS 98.8% | PC-3 prostate 93% | SK-MEL-5 melanoma 131% | UACC-62 melanoma 98.5% | LOX IMVI melanoma 98.1% | SK-MEL-28 melanoma 104%

Nc1cccc2cccc(O)c12
inactive: HCT-15 colon 83% | HT29 colon 107% | SNB-75 CNS 78.5% | SNB-19 CNS 98.7% | U251 CNS 70.5% | PC-3 prostate 69.6% | SK-MEL-5 melanoma 86.9% | UACC-62 melanoma 86.4% | LOX IMVI melanoma 85.1% | SK-MEL-28 melanoma 111%

CN(C(=S)S(=O)(=O)C12CC3CC(CC(C3)C1)C2)c1ccccc1
inactive: HCT-15 colon 83.7% | HT29 colon 105% | SNB-75 CNS 98.9% | SNB-19 CNS 102% | U251 CNS 108% | PC-3 prostate 82.8% | SK-MEL-5 melanoma 101% | UACC-62 melanoma 91.8% | LOX IMVI melanoma 81.1% | SK-MEL-28 melanoma 107%

O=[N+]([O-])c1c(O)c(CNCCCO)cc(CNCCCO)c1O
inactive: HCT-15 colon 106% | HT29 colon 107% | SNB-75 CNS 91.2% | SNB-19 CNS 105% | U251 CNS 99.6% | PC-3 prostate 88.7% | SK-MEL-5 melanoma 119% | UACC-62 melanoma 97.7% | LOX IMVI melanoma 93.9% | SK-MEL-28 melanoma 121%

C=CC(=O)OC1CCC(C(C)(C)CC)CC1 (stereo not given)
inactive: HCT-15 colon 98.2% | HT29 colon 112% | SNB-75 CNS 95.4% | SNB-19 CNS 109% | U251 CNS 116% | PC-3 prostate 104% | SK-MEL-5 melanoma 104% | UACC-62 melanoma 109% | LOX IMVI melanoma 101% | SK-MEL-28 melanoma 110%

COC(=O)c1ccc([N+](=O)[O-])c(C)c1
inactive: HCT-15 colon 94.9% | HT29 colon 121% | SNB-75 CNS 88.4% | SNB-19 CNS 119% | U251 CNS 101% | PC-3 prostate 93.4% | SK-MEL-5 melanoma 109% | UACC-62 melanoma 107% | LOX IMVI melanoma 107% | SK-MEL-28 melanoma 102%

CC(O)C(F)(F)C(F)(F)C(F)(F)F (stereo not given)
inactive: HCT-15 colon 88.2% | HT29 colon 99.9% | SNB-75 CNS 103% | SNB-19 CNS 112% | U251 CNS 103% | PC-3 prostate 110% | SK-MEL-5 melanoma 101% | UACC-62 melanoma 115% | LOX IMVI melanoma 107% | SK-MEL-28 melanoma 108%
